# Source: PubChem (National Center for Advancing Translational Sciences (NCATS))
# AMA1 RON2 block = AMA1-RON2 (P. falciparum) interaction inhibition; AlphaScreen AMA1-biotinylated RON2 peptide binding; Potency, µM (titrated, usually from 58.2 µM), inactives show at the top dose activity change, negative = inhibition, usual class: inhibitors; actives 0.2% (n = 360,000); active means well fitted inhibition curve with a large enough effect; inconclusive means small, poorly fitted or top-dose-only effect; inactive means no such curve, though single readings can be large or run the other way;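 further: potency means the concentration at half of the fitted maximal effect; 0% = vehicle wells and -100% = peptide control; nearly all actives have a fitted effect of over 45% in size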
#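 AMA1 (3D7) with his tag at 25 nM final met compounds first, then biotinylated RON2 peptide at 25 nM; detection used donor plus acceptor beads, 10 µg/mL apiece, read by AlphaScreen after 30 min at room temperature.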
# Lassa entry inh = Lassa virus entry inhibition; Lassa virus pseudotype entry inhibition, cell reporter; Potency, µM (top dose mostly 37.9 µM), without a hit: at the top dose activity change, negative = inhibition, actives largely listed as inhibitors; actives 1.2% (n = 300,000); AID 540256; calls by dose curve; tested in HEK293 cells; further: potency means the concentration at half of the fitted maximal effect; on the % scale 0 is the no-effect control and ±100 the full control effect; nearly all actives have a fitted effect of over 50% in size
# MARV entry inh = inhibitors of Marburg virus binding or cell entry; actives 1.8% (n = 300,000); AID 540276; Marburg virus pseudotyped entry inhibition, cell reporter; Potency, µM (doses to about 37.8 µM), without a hit: at the top dose activity change, negative = inhibition, usual class: inhibitors; calls by dose curve; tested in HEK293 cells; further: potency means the concentration at half of the fitted maximal effect; on the % scale 0 is the no-effect control and ±100 the full control effect
# Shiga toxin inh = Shiga toxin inhibition. Vero cells, Shiga toxin protein synthesis inhibition reporter. inhibition, % at 38.7 µM. actives 9.2% (n = 290,000). AID 2315; in the data active means inhibition mostly above about 28%, no sharp cut-off; inactive means mostly below about 43%; further: 0% is about no effect
# CHX counter = counter-screen for Shiga toxin inhibitors: cycloheximide protein synthesis inhibition. max response, %. actives 12% (n = 300,000). cell reporter, cycloheximide protein synthesis inhibition counterscreen; in the data active means max response mostly above about 13%, no sharp cut-off; inactive means mostly below about 14%; further: read at 38.3 µM for the half of the compounds with a filed dose; 0% is about no effect
# Active calls of the source: *; ? = inconclusive; . = no result shown; ! = not confirmed by another sample; [ ] = another dose, or the depositor's remark. The entries come from a sample that favours hits as a whole.
SMILES,AMA1 RON2 block,Lassa entry inh,MARV entry inh,Shiga toxin inh,CHX counter
O=S(=O)(N/N=C/c1ccc2c(c1)OCO2)c1ccc(Br)cc1,2.2%,.,.,-25.1,-0.9
COC(=O)CNC(c1ccccc1)c1cc(Br)ccc1NC(=O)c1ccccc1 (stereo not given),.,-28.1%[46.1 µM],.,.,.
CCOC(=O)c1ccc(-c2c(-c3ccc4c(c3)OCO4)noc2-c2ccsc2)cc1F,6.1%,.,.,-3.5,-1.5
CCOC(=O)N/N=C(\C)c1cccs1,15.6%,14.7%,?,95.9*,34.7*
COc1ccc(C(=O)c2ccc(OC)c(OC)c2)cc1OC,-13.5%,4.0%,2.3%,16.1,-4.2
CN(C)c1ccc(CN(C(=O)c2ccccc2Br)C2CCS(=O)(=O)C2)cc1 (stereo not given),-4.0%,.,.,34.8*,10.4*
c1ccc(CSc2nnc(Cc3ccccc3)o2)cc1,45.8%,-7.7%,-10.4%[46.1 µM],53.7*,40.3*
O=C(CSc1nnc2scc(-c3ccccc3)n12)Nc1nsc(-c2ccccc2)n1,-16.0%,-30.0%,20.6µM*!,-13.8,-0.3
Cc1cccc2c(=O)c(-c3ccc(Cl)cc3)c(NC(=O)c3ccco3)oc12,-10.4%,.,.,23.7*,15.8*
O=C(Nc1ccc2c(c1)nc1n2CCOC1)c1ccccc1,16.0%,?,-3.2%,93.6*,31.3*
COc1ccc2cc3cc(C(=O)NCc4ccco4)oc3nc2c1,-8.8%,?,-13.1%,-6.0,-1.4
CCn1c(SCC(=O)Nc2ccc3c(c2)OCCO3)nnc1C1CC1,-8.6%,-6.2%[46.1 µM],-1.6%[46.1 µM],17.2,-3.1
COc1ccc(-c2csc(NC(=O)CC(C)C)n2)cc1,-0.6%,13µM*,?,83.7*,48.3*
CCN1CCC(CNCc2cn(-c3ccc(OC)cc3)nc2-c2ccccc2Cl)C1 (stereo not given),-8.2%,?,3.98µM*,1.1,0.8
CC(C)(C)NCCOc1ccc2ccccc2c1,5.7%,-2.8%,?,-5.9,4.2
COc1ccc(NC(=O)Cn2cc(C(C)=O)c3ccccc32)cc1,-2.0%,.,.,.,-0.4
S=C(c1ccc(-c2ccccc2Cl)o1)N1CCOCC1,-28.8%,16.7%,5.5%,93.4*,23.7*
Cc1cccc(-c2cc3nc(-c4ccccc4)cc(=O)n3[nH]2)c1,16.3%,?,?,49.2,21.3*
COc1ccc(C(=O)N[C@H](C(=O)Nc2nc3ccccc3[nH]2)C(C)C)cc1,38.3%,?,?,75.7*,36.7*
O=C(CCc1nnc(-c2ccccc2)o1)NC1CCCCC1,-1.9%,.,.,64.5*,44.0*
CCOc1cc(/C=N/NC(=O)c2cc(-c3cccc(OC)c3)nc3ccccc23)ccc1O,45.0%,?,?,.,.
Cc1ccccc1NC(=O)Nc1cc(-c2ccccc2)nn1C,-5.1%,?,?,82.1*,36.0*
CCOC(=O)[C@]12CCC=C1N(Cc1ccco1)C(=O)[C@H](CC(=O)NCC1CCCCC1)C2,0.6%,.,.,.,.
COc1cc(NC(=O)c2cc(-c3cccnc3)nc3ccc(Br)cc23)cc(OC)c1,-8.6%,11.2µM*,?,-13.9,-1.4
COc1ccccc1N(Cc1ccccc1)S(=O)(=O)c1cccc(C(=O)Nc2cc(C)ccn2)c1,16.4%,?,?,58.4*,43.0*
SMILES,AMA1 RON2 block,Lassa entry inh,MARV entry inh,Shiga toxin inh,CHX counter
Cc1cc(C)nc(NC(=O)c2cccs2)c1,-2.9%,.,.,.,21.2*
Clc1ccc(OC2CCN(Cc3nc(CC4CC4)no3)CC2)cc1,-14.9%,?,?,-1.8,-0.5
O=Cc1cn(Cc2cccc([N+](=O)[O-])c2)c2ccccc12,-6.8%,0.631µM*,0.82µM*,-11.1,-1.2
N#Cc1ccc(COc2cccc3cccnc23)cc1,29.9%,1.3%,17.9%[46.1 µM],35.7*,24.9*
Cc1ccc(NC(=C(C#N)C#N)c2ccccc2)cc1,-0.6%,.,.,.,.
CC(=O)Nc1ccc(S(=O)(=O)O)c(OC(C)=O)c1,3.0%,22.5%[46.1 µM],21.2%[46.1 µM],.,.
Cc1cc2cc(C)c3nnc(SCC(=O)N4CCc5ccccc54)n3c2cc1C,.,.,-3.2%,13.6,-2.6
COC(=O)c1ccc(COc2ccc(F)cc2)o1,-2.8%,9.4%[46.1 µM],0.0%[46.1 µM],52.6*,27.8*
COc1cccc(-c2cc(C(=O)NCCCn3ccnc3)no2)c1,-10.4%,9.3%,?,102.5*,23.0*
Cc1ccc(-c2nc(CN(C)C3CCOCC3)c(C)o2)s1,23.5%,.,.,-3.3,9.0
CCCCn1c(N)c(N(CCOC)C(=O)CN2C(=O)C3CCCCC3C2=O)c(=O)[nH]c1=O (stereo not given),31.0%,.,.,.,.
COc1ccccc1N1CCN(/N=C/c2cc(OC)c(O)c(OC)c2)CC1,-11.0%,14.8%,?,24.4,2.8
CCOC(=O)c1cnc(SC2CC(=O)N(c3ccccc3)C2=O)nc1N (stereo not given),-6.0%,-1.1%,13.3%[46.1 µM],-16.7,-1.4
Cn1nc(C(=O)NCc2ccco2)c2ccccc2c1=O,0.0%,?,-9.9%,1.6,4.6
